PAX8 inh HTS = inhibitors of PAX8-driven TPO luciferase reporter, primary screen, RMG-I cells, single concentration. 1.2% of 360,000 active. SteadyGlo, 24 h. AID 652154, 2013. inhibition, % at 12.6 µM;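 active means mean replicate inhibition at least 60% with every replicate also reaching 60%; inconclusive means only one of the two criteria is met; inactive means mean below 60% and not all replicates reaching 60%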;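 further: luciferase light reporting Pax8 driven TPO promoter activity; plate controls were median of neutral control wells for no effect and mitoxantrone controls for full effect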
LGR2 antag = inhibitors of bursicon-induced LGR2 CRE-luciferase signal, primary screen, cell-based, HEK293, CRE-luciferase reporter, bursicon stimulation; bursicon-stimulated, 4 h; 0.35% of 380,000 active; inhibition, % at 9.99 µM; AID 720647, 2013;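 active means drop in luminescence signal, shown as inhibition above about 50% in the replicate tests, limit read from the data, passing the limit was not always enough; inconclusive means probably only some replicates passing the limit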;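 further: agonist challenge used bursicon conditioned medium at about half maximal strength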
EWS-Fli inh = EWS/Fli-driven NR0B1 reporter inhibitors, primary screen, A673 cells, NR0B1 luciferase, luminescence, MLPCN library. inhibition, % at 12.6 µM. 0.67% of 350,000 active. viability-normalised;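 active means mean inhibition of at least 50% after viability correction, with every replicate also passing that limit; inconclusive means mean reaches 50% but only one of two replicates passes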;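 further: firefly luciferase signal divided by Alamar Blue viability fluorescence both relative to DMSO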
EBV LMP1 NFkB = EBV LMP1-driven NF-kappaB luciferase reporter inhibitors, primary screen, cell-based, luminescence, single point | inhibition, % at 12.5 µM | 0.69% of 350,000 active | LMP1-induced NF-kappaB luciferase reporter cells; in the data active means inhibition above about 41%; inconclusive means no clear call, values can overlap the other calls;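 further: 0% = neutral control wells and 100% = reference inhibitor control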
MITF TRPM1 inh = inhibitors of MITF-dependent TRPM1 promoter reporter, primary screen, cell-based, SK-MEL-5, single point, luciferase. SK-MEL-5 TRPM1 promoter luciferase, 24 h. inhibition, % at 12.5 µM. 0.83% of 330,000 active. AID 488899, 2010;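 active means mean inhibition across replicates of 60% or more, whatever share of single replicates reaches that level; inconclusive means some that reach 60%, reason not given; inactive means mean inhibition across replicates below 60%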
PGC1a acetyl inh = inhibitors of PGC1a acetylation signal, primary screen, cell-based, U2OS, AlphaScreen, inhibitor mode | 0.17% of 350,000 active | AlphaScreen anti-acetyl-lysine; with virally co-expressed GCN5 acetyltransferase | inhibition, % at 15.6 µM;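 active means every replicate shows inhibition of at least 40%; inconclusive means mean inhibition at least 40% but some replicate below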;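 further: 0% = neutral control wells and 100% = positive control wells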
An asterisk follows results filed as active; ? = inconclusive; · = no result given. Only some compounds are listed: those with a hit (about 2.2% of all), similar ones and a draw of the others.

SMILES	PAX8 inh HTS	LGR2 antag	EWS-Fli inh	EBV LMP1 NFkB	MITF TRPM1 inh	PGC1a acetyl inh
CCN(Cc1ccccc1)C(=O)c1cc(S(=O)(=O)N2CCOCC2)ccc1N1CCCC1	-7	18	1	24	0	·
CCN(CC(=O)Nc1ccc(OC)cc1)C(=O)c1cc(S(=O)(=O)N2CCOCC2)ccc1N1CCCC1	69*	9	14	-8	18	6
CCOc1ccc(Cl)cc1C1=CC(=O)C[C@H](c2ccc(OC)cc2)C1	22	13	60*	18	19	-15
CCCN1C[C@@H](C)[C@H](OC)CN(C)C(=O)c2ccc(NC(=O)C3CC3)cc2OC[C@@H]1C	-10	9	-5	·	·	18
C[C@@H]1CCCCO[C@@H](CN(C)CC2CCCCC2)[C@H](C)CN([C@H](C)CO)C(=O)c2cc(NC(=O)Nc3ccc(C(F)(F)F)cc3)ccc2O1	-24	10	76*	·	·	-6
CC(C)CC(=O)Nc1cccc(-c2csc(-c3ccccc3)n2)c1	·	·	·	67*	-12	-10
Cc1csc(NC(=O)c2cn3ccccc3n2)n1	78*	89*	73*	68*	54	2
CSc1nc2cc3c(cc2n1C(=O)c1ccc(C)cc1)OCCO3	·	·	·	44*	-5	-3
CN1CCN(C(=O)[C@H]2[C@H](CO)[C@H]3Cn4c(ccc(C5=CCCCC5)c4=O)[C@@H]2N3S(C)(=O)=O)CC1	·	6	10	·	·	·
COc1ccc(-c2cc3nc(C)n(N)c(=O)c3s2)cc1	86*	101*	90*	76*	79*	-1
N#C/C(=C\c1ccccc1[N+](=O)[O-])C(=O)NC1CCCCC1	15	23	5	11	-4	-11
CCN(CC(=O)Nc1c(F)cccc1F)C(=O)c1cc(S(=O)(=O)N(C)C)ccc1N1CCCC1	90*	7	-2	4	21	-2
Cc1[nH]c(C)c(C(=O)/C=C/c2ccc([N+](=O)[O-])cc2)c1C	2	·	63*	-203	0	·
CCOC(=O)c1c(C)oc2c(F)c(F)c(F)c(F)c2c1=O	·	·	·	8	100*	1
CCN1CCN(Cc2ccc(NC(=O)c3cccc(-c4ccc5nc(NC(=O)C6CC6)sc5n4)c3)cc2C(F)(F)F)CC1	80*	76*	37	·	·	·
CCOC(=O)N1CCN(C(=O)c2ccc(Cn3c(=S)[nH]c4cc(OCC)c(OCC)cc4c3=O)cc2)CC1	10	?	25	24	50	6
COc1cccc(-c2ccc3n(c2=O)C[C@@H]2[C@@H](CO)[C@H](C(=O)N(C)C)[C@H]3N2Cc2cncnc2)c1	13	-4	2	·	·	·
Brc1ccc(-n2cc(-c3ccccc3)c3c(NN4CCOCC4)ncnc32)cc1	95*	6	9	21	-12	1
Cc1cccc(S(=O)(=O)N2C[C@@H]3N[C@H](C2)C3c2ccc(-c3cccnc3)cc2)c1 (some centres not stated)	16	6	-3	·	·	0
COc1ccc(CN(C)C[C@H]2Oc3ccc(NC(=O)CCCN(C)C)cc3C(=O)N([C@H](C)CO)C[C@H]2C)cc1	-42	-2	-11	·	·	-8
COc1cccc(S(=O)(=O)N(C)C[C@H]2OCc3ccccc3-c3c(n(C)c4ccccc34)C(=O)N([C@H](C)CO)C[C@@H]2C)c1	66*	0	21	·	·	-3
COc1ccc(C2=Nn3c(nnc3-c3ccccc3F)SC2)cc1OC1CCOC1 (configuration not stated)	-13	-7	60*	7	27	·
CCCCCCC[C@@H](C/C=C/CCC(=O)N(C)C/C(=C/Cl)C/C(=C\C(=O)N1C[C@H](O)CC1=O)OC)OC	28	12	16	-12	11	-17
COc1ccc(C(=O)N2CCN(c3ncnc4c(-c5ccccc5)nsc34)CC2)cc1	-19	·	·	10	8	5
C[C@@H]1CCCCO[C@H](CN(C)Cc2ccc(C(F)(F)F)cc2)[C@@H](C)CN([C@H](C)CO)C(=O)c2cc(NC(=O)Nc3ccc(F)cc3)ccc2O1	-1	-1	7	·	·	4
SMILES	PAX8 inh HTS	LGR2 antag	EWS-Fli inh	EBV LMP1 NFkB	MITF TRPM1 inh	PGC1a acetyl inh
C[C@@H]1CN([C@@H](C)CO)C(=O)c2cc(C#CC3(O)CCCC3)cnc2O[C@H]1CN(C)C(=O)CC1CC1	·	-4	-2	·	·	-7
C[C@H]1CN([C@@H](C)CO)C(=O)c2cccc(NS(=O)(=O)c3ccc(F)cc3)c2O[C@@H]1CN(C)Cc1ccc(-c2ccccc2)cc1	7	0	30	·	·	0
N/C(=N\OC(=O)CCCOc1ccccc1)c1ccc([N+](=O)[O-])cc1	-14	7	-41	8	11	90*
Cc1ccccc1NC1=C/C(=N\S(=O)(=O)c2cccs2)c2ccccc2C1=O	110*	·	·	91*	87*	88*
CN1C(=O)c2cc(NC(=O)c3cnccn3)ccc2OC[C@@H]2O[C@H](CC(=O)NC3CCC3)CC[C@H]21	9	7	1	·	·	4
C[C@H](CO)N1C[C@H](C)[C@H](CN(C)C(=O)Nc2ccc(F)cc2)Oc2ncc(/C=C/c3ccccc3)cc2C1=O	18	18	·	·	·	-6
Cc1ccc(-c2nc(-c3ccncc3)no2)c(Cl)c1	-34	75*	56*	9	-10	·
CC(C)CC#Cc1ccc2c(c1)O[C@H](CN(C)C)[C@@H](C)CN([C@@H](C)CO)S2(=O)=O	·	10	14	·	·	-15
CSc1nc(-c2ccc(C)cc2)nc(C(Cl)Cl)n1	·	·	·	60*	77*	·
Fc1ccc(/C=N/N2CCCCC2)c(F)c1	9	9	-3	-3	-17	66*
O=C(N[C@@H]1CC[C@@H](CCn2cc(-c3ccccn3)nn2)O[C@H]1CO)c1ccc(F)cc1	-12	5	-8	·	·	2
CC(=O)OCC1OC(n2ccc3ccccc32)C(OC(C)=O)C(OC(C)=O)C1OC(C)=O (configuration not stated)	·	·	·	-1	5	-8
COc1cccc(C(=O)n2c(SC)nc3cc4c(cc32)OCCO4)c1	·	-19	-37	4	-1	21
N/C(=N\OC(=O)c1cccc(F)c1)c1ccccn1	20	?	29	23	-16	0
CCOc1ccc(-n2c(SCc3cc(=O)oc4cc(C)ccc34)nnc2-c2cccnc2)cc1	65*	-5	10	9	-1	·
COc1cccc(S(=O)(=O)Nc2ccc3c(c2)C(=O)N(C)[C@H]2CC[C@H](CC(=O)Nc4ccc(C(C)C)cc4)O[C@@H]2CO3)c1	66*	-17	11	·	·	7
c1cc2c(cc1C1CCCCC1)c1c3n2CCCNC3CCC1 (configuration not stated)	·	·	·	-36	99*	-10
C/C(=N\NC(=O)c1cccc2ccccc12)c1cccs1	-66	-23	-62	-8	-42	·

Screening data deposited in PubChem by Broad Institute.
